Data on 32 compounds can be found in PubChem BioAssay (Tox21).

Inconclusive results are not listed. Calls of active or inactive are those of the source. Calls come from the whole dose curve; as a rule, active = well fitted cell-killing curve with a large enough effect in the repeat runs; inconclusive = weak or mixed curves, or effect the other way; inactive = no such curve, though single readings can be large or run the other way.
% is set by controls: 0 for no effect and ±100 for the full control effect; potency is the fitted concentration of half-maximal effect.

The nature of one assay: qHTS assay for identifying genotoxic compounds that show differential cytotoxicity against isogenic chicken DT40 cell lines with known DNA damage response pathways - wild type cell line (AID 743012). Note: nearly all actives have a fitted effect of over 60% in size. As to conditions: DT40 wild type chicken cells viability, CellTiter-Glo, 40 h; series mostly up to 68.4 µM; activity change, negative = cytotoxicity: at the top concentration. A digest of the protocol:
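Cells (DT40 wild type, 300/well) are treated with DMSO-dissolved compounds after a ~0.5 h pre-incubation and kept 40 h at 37 C/5% CO2. Viability is then measured by CellTiter-Glo luminescence following 30 min at room temperature.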
(In qHTS, concentration-response curves come from the screen itself.)
Consider `Cc1c(Nc2ncccc2C(=O)O)cccc1C(F)(F)F`, for which the Potency was 12.7 µM (active).
`C[C@@H](O)[C@H]1C(=O)N2C(C(=O)O)=C(S[C@@H]3CN[C@H](CNS(N)(=O)=O)C3)[C@H](C)[C@H]12`: the “activity change, negative = cytotoxicity” value is 1.04% (inactive).
For the compound `CCCCCCOC(=O)c1ccccc1`, the Potency was 68.6 µM (active).
Turning to `CCCCOC(=O)CC#N`, the “activity change, negative = cytotoxicity” value is -2.64% [at 95 µM] (inactive).
On to `Nc1ccccc1Nc1ccccc1`, for which the Potency was 19.4 µM (active).
On to `Cc1cc(SC2=C(O)C[C@@](CCc3ccc(N)cc3)(C(C)C)OC2=O)c(C(C)(C)C)cc1CO`, for which the “activity change, negative = cytotoxicity” value was 4.74% (inactive).
Still for that read-out and setting: with `COc1cc(CNC(=O)CCCC/C=C/C(C)C)ccc1O` the figure was 2.54% (inactive).
On the same count and under the same terms, with `CC/C=C/CCO` the figure was -6.53% [at 95 µM] (inactive); with `C(/C=C/C=C/Nc1ccccc1)=Nc1ccccc1`, 11.3% (inactive).
Take `CC(C)(Cc1c[nH]c2ccccc12)NCC(O)COc1ccccc1C#N` (centres undefined): the Potency was 9.44 µM (active).
As for `CCOc1ccc(NC(C)=O)cc1N`, the “activity change, negative = cytotoxicity” value was 6.32% [at 95 µM] (inactive).
Take `COc1ccc(C(=O)c2ccc(C)cc2)c(O)c1`: the Potency result was “inactive”.
Turning to `CCCCCCCCCCCCCCCCC(=O)O`, the “activity change, negative = cytotoxicity” value was 3.65% (inactive).
Consider `CC(=O)c1cccnc1`, for which the “activity change, negative = cytotoxicity” value was 14% (inactive).
On the same count and under the same terms, with `CCC[Si](OC)(OC)OC` the figure was -0.282% (inactive).

The nature of a further assay: qHTS assay for identifying genotoxic compounds that show differential cytotoxicity against isogenic chicken DT40 cell lines with known DNA damage response pathways - Rev3 mutant cell line (AID 743014). Note: nearly all actives have a fitted effect of over 55% in size. To be noted: chicken DT40 Rev3-/- viability, CellTiter-Glo, 40 h; series mostly up to 68.4 µM; activity, negative = cytotoxicity: at the top concentration.
On to `CC(CCl)OC(C)CCl` (centres undefined), for which the “activity, negative = cytotoxicity” value was 10.5% (inactive).
As for `CCCCCCC/C=C/C=O`, the “activity, negative = cytotoxicity” value is -25.8% (inactive).
Take `Oc1ccc(Oc2ccccc2)cc1`: the Potency was 23.1 µM (active).
For the compound `FC(F)(Cl)C(F)(Cl)Cl`, the “activity, negative = cytotoxicity” value is 2.29% (inactive).
Still for that read-out and setting: with `CCC(C)C1N=C(C)C(C)S1` (centres undefined) the figure was 4.07% (inactive).
Turning to `O=C(Nc1ccccc1)c1cc([N+](=O)[O-])ccc1Cl`, the Potency was 68.6 µM (active).
Take `O=C(Cl)c1ccc(F)c(Cl)c1`: the “activity, negative = cytotoxicity” value is -20% (inactive).
On the same count and under the same terms, next, `CC(=O)CC/C=C(\C)CC/C=C(\C)CC/C=C(\C)CCC=C(C)C`: -0.585% (inactive).
In the case of `CCOc1ccc2c(c1)C(C)CC(C)(C)N2` (centres undefined), the Potency is 54.5 µM (active).
Same read-out and setting: next, `O=C(OCCCCCOC(=O)c1ccccc1)c1ccccc1`: 61.1 µM (active).
As for `Cc1c(Nc2ncccc2C(=O)O)cccc1C(F)(F)F`, the “activity, negative = cytotoxicity” value was -20% [at 31.4 µM] (inactive).
The same measure, in the same setting: next, `O=C(O)c1ccc2c(c1)nc(C(=O)NC1CCN(C3CC3)CC1)n2Cc1cc(-c2ccc(Cl)s2)on1`: -22.5% [at 31.4 µM] (inactive).
As for `CCCCCCOC(=O)c1ccccc1`, the Potency was 61.1 µM (active).
Turning to `Nc1ccccc1Nc1ccccc1`, the Potency is 8.66 µM (active).
Take `Cc1cc(SC2=C(O)C[C@@](CCc3ccc(N)cc3)(C(C)C)OC2=O)c(C(C)(C)C)cc1CO`: the “activity, negative = cytotoxicity” value was 6.86% (inactive).
For the compound `COC=O`, the Potency was 4.48 µM (active).
On the same count and under the same terms, with `COc1cc(CNC(=O)CCCC/C=C/C(C)C)ccc1O` the entry was “inactive”.
Same read-out and setting: next, `C=CC(C)(O)CC/C=C(/C)CCC=C(C)C` (centres undefined): 54.5 µM (active).
On to `Clc1ccccc1-c1nc(-c2ccncc2)no1`, for which the “activity, negative = cytotoxicity” value was -15.4% (inactive).
The same measure, in the same setting: next, `C(/C=C/C=C/Nc1ccccc1)=Nc1ccccc1`: -15% (inactive); `O=C(O)c1ccccc1-n1cc(C(=O)O)c(=O)c2cc(Nc3c(F)cc(F)cc3Cl)c(Cl)cc21`: 0.746% (inactive).
Turning to `CC(C)(Cc1c[nH]c2ccccc12)NCC(O)COc1ccccc1C#N` (centres undefined), the Potency is 13.3 µM (active).
As for `CCc1c(C)[nH]c2c1C(=O)C(CN1CCOCC1)CC2` (centres undefined), the “activity, negative = cytotoxicity” value was -0.805% [at 31.4 µM] (inactive).
The same measure, in the same setting: with `CCOc1ccc(NC(C)=O)cc1N` the figure was -8.95% [at 95 µM] (inactive); with `COc1ccc(C(=O)c2ccc(C)cc2)c(O)c1`, -3.25% (inactive).
As to `C=C(C)C(=O)OCCCCCCCCCCOC(=O)C(=C)C`, the Potency is 30.6 µM (active).
For the compound `CCCCCCCCCCCCCCCCC(=O)O`, the “activity, negative = cytotoxicity” value was 4.97% (inactive).
On the same count and under the same terms, next, `CC(=O)c1cccnc1`: -15.7% (inactive).
Still for that read-out and setting: with `CCC[Si](OC)(OC)OC` the figure was 10.2% (inactive).
